Shown are actives, neighbours in structure and some others; about 4.6% of the full set was active somewhere.
TRHR PAM = allosterically enhances the human TRH receptor | TRHR cells, fluo-8 calcium fluorescence, EC20 TRH enhancement | enhancement, % at 2 µM | actives 0.66% (n = 360,000); in the data active means enhancement above about 30%
Target sequence (P34981 whole entry, looked up): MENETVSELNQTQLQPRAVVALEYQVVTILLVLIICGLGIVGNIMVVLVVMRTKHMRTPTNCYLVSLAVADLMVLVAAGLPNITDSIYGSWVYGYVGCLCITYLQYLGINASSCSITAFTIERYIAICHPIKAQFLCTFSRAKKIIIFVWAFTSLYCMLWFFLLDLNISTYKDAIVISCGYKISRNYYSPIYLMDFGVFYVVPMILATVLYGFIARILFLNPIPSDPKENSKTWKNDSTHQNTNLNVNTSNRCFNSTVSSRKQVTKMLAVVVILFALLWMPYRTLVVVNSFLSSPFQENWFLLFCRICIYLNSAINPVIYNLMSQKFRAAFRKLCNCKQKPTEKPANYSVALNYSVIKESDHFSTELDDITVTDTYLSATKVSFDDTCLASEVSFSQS
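TRHR-expressing cells loaded with fluo-8 calcium dye were read kinetically (ex 480/em 530) during compound addition, then stimulated with an EC20 of TRH (10 nM final). Enhancement of the Gq-mediated intracellular calcium response was scored.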
TRHR ag = activates the human TRH receptor. TRHR cells, calcium flux fluo-8, FDSS agonist mode. actives 0.18% (n = 360,000). activation, % at 2 µM
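TRHR-expressing cells, plated overnight in medium with 10% serum, were loaded with fluo-8 calcium dye at room temperature. After a 10 s baseline, library compound was pin-added and calcium release was recorded kinetically (ex 480/em 530) as agonist response.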
D1 antag = human D1 dopamine receptor antagonism. activity change, negative = inhibition, % at 10 µM. actives 3.2% (n = 360,000). HEK293 TREx D1 cells, calcium flux, dopamine EC80; hits give low values. P21728; in the data active means activity change below about -30%
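Cells carrying a force-coupled, tetracycline-inducible human D1 receptor report calcium flux. Each well gets a 10 s baseline, compound with 180 s monitoring, then an EC80 dopamine stimulus with a second 180 s kinetic read.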
D1 potentiator = potentiators of human D1 dopamine receptor; HEK293 TREx D1 cells, calcium flux, dopamine EC20 potentiation; potentiation, % at 10 µM; actives 0.036% (n = 360,000); P21728; in the data active means potentiation above about 30%
D1 agonist = human D1 receptor agonism. P21728. activation, % at 2 µM. actives 1% (n = 360,000). HEK293 T-REx D1 cells, calcium flux, agonist mode
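Agonism was scored from calcium flux recorded over 180 s (1 read/s) after pintool compound addition, following a 10-cycle baseline. Cells were inducible force-coupled HEK293 TREx D1, plated overnight at 30 C and loaded with no-wash calcium dye.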
Hits are given with their value; - = inactive; . = no result given; ! = not active in a repeat. Unless noted, no stated cut-off is given here; in the data, active means activation above about 30%; inactive means the rest.

SMILES	TRHR PAM	TRHR ag	D1 antag	D1 potentiator	D1 agonist
COc1ccccc1C(=O)NCCC(=O)NCCc1ccccc1	-	-	-77.5	-	-
CC[C@@H](C)CN1C(=O)N[C@@H](CCc2ccccc2)C(C(C)=O)=C1C	-	-	-	-	-
Cc1cc(C(=O)N2CCCC(N3CCN(c4cccc(C(F)(F)F)c4)CC3)C2)n[nH]1 (centres undefined)	-	-	-50	-	-
COc1ccccc1NC(=O)c1ccc(S(=O)(=O)N2CCCC2)cc1	-	-	-	-	-
O=C(CCNS(=O)(=O)c1ccccc1)OCC(=O)c1ccc(F)cc1	-	-	-40	-	-
CCCCOc1ccc(C(=O)Nc2ccc(SC(F)F)cc2)cc1OC	-	-	-	-	-
CCOc1ccc(N2CC(NC(=O)C3CCCCC3)CC2=O)cc1 (centres undefined)	-	-	.	-	-
CN(C)CCCN(C(=O)c1ccc([N+](=O)[O-])o1)c1nc2cc3c(cc2s1)OCO3	-	-	-47	-	-
CNC(=O)c1cc(OCC(F)(F)F)ccc1OCC(F)(F)F	-	-	.	-	-
Cc1ccc(CNC(=O)Cn2c3ncccc3c(=O)n2-c2ccc(C)cc2)cc1	-	-	-57.4	-	-
CN(C)CCNC(=O)CN1C(=O)CCn2nc(-c3cn(C)c4ccccc34)cc21	-	-	-	-	-
C/C(=N\NC(=S)NCC(C)(C)C)c1cc(F)cc(F)c1O	-	-	-85	-	-
CC1CCN(Cc2c(O)ccc3c(=O)c(-c4cccc(Cl)c4)c(C(F)(F)F)oc23)CC1	-	-	-	-	-
CCOC(=O)C1(N(CC)CC)Sc2cc(C)ccc2NC1=O (centres undefined)	-	-	-	-	-
CC(=O)c1ccc(N2CCN(C(=O)Nc3cccc(F)c3)CC2)cc1	-	-	-35!	-	-
Cc1ccc(CNS(=O)(=O)c2ccc(-c3cnc(C4CC4)o3)cc2)cc1	-	-	-	-	-
O=C(c1nc2ccccn2c1CNCCCn1ncc2ccccc21)N1CCOCC1	-	-	-42	-	-
O=C(COC(=O)CSc1nnc(-c2ccc(Cl)cc2)o1)NCc1ccc2c(c1)OCO2	-	-	-36	-	-
CC(=O)C1=C(c2ccc(Br)cc2)N(C(C)=O)n2c(nnc2C2CCCCC2)S1	-	-	.	-	-
O=S(=O)(Nc1cccc2ccccc12)c1ccccc1	-	-	-	-	-
O=C(Nc1ccccc1Br)c1cc(S(=O)(=O)NC2CCCCC2)ccc1F	-	-	-	-	-
CCN(CC)CCNC(=O)c1ccc(NC(C)=O)cc1	-	-	-34!	-	-
O=C(Cc1ccccc1)N/N=C/c1cccs1	-	-	-	-	-
CCC(=O)NC(=S)Nc1ccc(NC(=O)c2cccc([N+](=O)[O-])c2C)cc1	-	-	-39.8	-	-
Cn1c(=O)c2c(SCC(=O)NCc3ccco3)nc(-c3ccccc3)nc2n(C)c1=O	-	-	-	-	-
SMILES	TRHR PAM	TRHR ag	D1 antag	D1 potentiator	D1 agonist
COc1cccc(OC)c1CN1CCCC(C(=O)c2ccccc2SC)C1 (centres undefined)	-	-	-57	-	-
Cc1ccc(NC(=O)COC(=O)C2CC3C=CC2C3)cc1S(=O)(=O)N1CCCCC1 (centres undefined)	-	-	-	-	-
Cc1cc(C)cc(N=Cc2[nH]c3ccc(Br)c(Cl)c3c2O)c1	-	35.8	-	-	54.9
COc1cccc(OCc2nc3ccccc3n2Cc2ccccc2C)c1	-	-	-	-	40
Cc1ccc(NC(=O)c2ccc(CN3CC(=O)N4CCCCC4C3=O)cc2)cc1C (centres undefined)	-	-	-	-	-
CC(C)c1ccc(C2N3CC4(C)CN2CC(c2ccccc2)(C3)C4=O)cc1 (centres undefined)	-	-	-	-	-
COc1ccccc1N1CCN(CCCn2c(=S)[nH]c3ccccc3c2=O)CC1	-	-	-87.9	-	-
O=C(CCNS(=O)(=O)c1cccs1)Nc1ccccc1F	-	-	-	-	-
COc1ccc(OC)c(Nc2ncnc3c2cnn3-c2cccc(C)c2)c1	-	-	-40	-	-
CC1CCN(S(=O)(=O)c2ccc3c(c2)CCN3C(=O)Nc2ccc(Br)cc2F)CC1	-	-	-	-	-
CC(C)c1cc(-c2nc(-c3ccc(Cl)cc3)no2)n[nH]1	-	-	-38	-	-
Cc1ccc(-c2nc(N)sc2CC(=O)OCC(=O)NCCC(C)C)cc1	-	-	-57	-	-
COC(=O)c1ccc(C(=O)OC)c(NC(=O)CN(C)Cc2ccccc2)c1	31.4	-	-	-	-
O=C(c1ccccc1Br)N(Cc1ccco1)Cc1ccco1	-	-	-	-	-
Cc1cccc(NC(=O)c2sc3cccc(Cl)c3c2Cl)c1	-	-	-	-	-
Cc1cc(NC(=O)c2ccc3c(c2)N(Cc2cccc(Cl)c2)C(=O)c2ccccc2S3(=O)=O)ccc1Br	-	-	-	-	-
O=C(NC(=S)NNC(=O)c1ccco1)c1ccc(Br)cc1	-	-	-	-	47
O=C(CCNC(=O)c1ccc([N+](=O)[O-])cc1)Nc1ccc(F)cc1	-	-	-39	-	-
CCOC(=O)c1sc(=S)n(-c2ccccc2)c1N	-	-	-	-	-
CCn1c(=O)cc(SCC(=O)NCc2ccc(Cl)cc2)c2ccccc21	-	-	-	-	-
COc1ccc(Oc2ccc(N/C=C3\CCCC3=O)cc2)cc1	-	-	-	-	-
CN(C)CCNC(=O)CN1C(=O)COc2ccc(S(=O)(=O)N3CCCC3)cc21	-	-	-	-	-
NNc1nc(Nc2ccccc2)nc(Nc2ccccc2)n1	-	-	-30	-	-
CCN1CCc2c(sc(-n3cccc3)c2C(C)NC(=O)Nc2ccccc2C)C1 (centres undefined)	-	-	-	-	-
COc1ccc(C)c2sc(N(Cc3cccnc3)C(=O)CCc3ccccc3)nc12	-	-	.	-	-
CCOc1ccc(-c2cc(C(=O)N3CCN(c4ccc(C)cc4)C(C)C3)c3ccccc3n2)cc1 (centres undefined)	-	-	-	-	-
